# Laboratory results published in PubChem BioAssay AID687001 (Broad Institute, 2013).
# Results with a measured potency or affinity are listed apart. Calls of active or inactive are those of the source.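 Rule for the calls: active = signal-lowering compounds whose fitted half-maximal concentration is at or below twice the top tested dose in every run; inconclusive = runs disagree, flat 30 to 70% inhibition, or poor curve fit; inactive = the rest.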
# Target: Protein S100-A4 (Homo sapiens) (UniProt P26447)
# Test: human S100A4 peptide interaction inhibition curves – biochemical, fluorescence polarization, cherry-picked hits, dose response (AID 687001)
# Conditions: FP, S100A4/TAMRA-myosin IIA peptide binding; series mostly up to 11 µM
# Sequence of Protein S100-A4 (Homo sapiens) (P26447 whole entry, looked up): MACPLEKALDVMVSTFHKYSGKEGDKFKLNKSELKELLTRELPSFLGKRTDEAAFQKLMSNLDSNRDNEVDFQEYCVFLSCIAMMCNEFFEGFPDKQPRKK
row,SMILES,outcome
1,C[C@@H]1CCCCO[C@@H](CN(C)CC2CCCCC2)[C@@H](C)CN([C@H](C)CO)C(=O)c2cc(NS(=O)(=O)c3cn(C)cn3)ccc2O1,inactive
2,CN1CCN(C(=O)C[C@@H]2C=C[C@@H](NS(=O)(=O)c3cccc(F)c3)[C@@H](CO)O2)CC1,inactive
3,C[C@H](NC(=O)C[C@@H]1C[C@@H]2c3cc(NC(=O)Nc4ccc(C(F)(F)F)cc4)ccc3O[C@@H]2[C@@H](CO)O1)c1ccccc1,inactive
4,COc1cccc(NC(=O)N(C)C[C@@H]2OCc3ccccc3-c3c(n(C)c4ccccc34)C(=O)N([C@@H](C)CO)C[C@@H]2C)c1,inactive
5,COc1ccc(C(=O)CC(=O)C(=O)Nc2c(C)cccc2C)cc1,inactive
6,CN(C)S(=O)(=O)c1ccc(NC(=O)CN2CCN(c3ccccn3)CC2)cc1,inactive
7,CC1CCCCC12NC(=O)N(CC(=O)OCC(=O)Nc1ccc(F)cc1[N+](=O)[O-])C2=O (centres undefined),inactive
8,Cc1ccc(CCNC(=O)c2ccc(CS(=O)(=O)c3ccccc3C)o2)cc1,inactive
9,O=C(c1ccc(N2C(=O)CCC2=O)cc1)N1CCCSC1=Nc1ccccc1,inactive
10,O=C(OCC(=O)N1CCCC1=O)c1ccc(Cl)cc1[N+](=O)[O-],inactive
11,CCCCn1cnc2c(SCc3ccc(Cl)cc3)nc(N)nc21,inactive
12,O=C(NCc1ccccc1)c1cc(C2CCCCN2S(=O)(=O)c2ccccc2)on1 (centres undefined),inactive
13,O=C(C[C@@H]1CC[C@H]2[C@@H](COC[C@@H](O)CN2CC2CCCCC2)O1)NCc1ccc(F)cc1,inactive
14,C[C@@H]1CN([C@H](C)CO)S(=O)(=O)c2ccc(C#C[C@@H](C)O)cc2O[C@@H]1CN(C)C(=O)C1CC1,inactive
